Results on seven molecules are retold here after PubChem BioAssay (Tox21).

Values joined by “and” are separate entries in the source; they are usually repeats but may differ in a detail not shown here. Equal values may be shown once. Records with an inconclusive call do not appear. Where a structure was tested more than once in an assay, its records may differ in their call. Active and inactive are the calls of the source. Unless noted, calls come from the whole dose curve.

The nature of assay [1]: Nuclear factor erythroid 2-related factor 2/antioxidant responsive element (Nrf2/ARE) small molecule agonists: qHTS cell viability counter screen in human keratinocytes (AID 1919968; active = well fitted curve in the direction sought with a large enough effect in the repeat runs; an effect the other way counts as inactive or inconclusive; note: nearly all actives have a fitted effect of over 55% in size). In short, it runs like this:
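Cells of the KeratinoSens line were plated at 1,500 per well and left for 5 h before compound transfer from DMSO stocks. After a 23 h incubation (37 C, 5% CO2), CellTiter-Fluor was added. Signal was taken as fluorescence intensity 1 h later.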
Background: In qHTS, concentration-response curves come from the screen itself.

Assay [2] in a line: Nuclear factor erythroid 2-related factor 2/antioxidant responsive element (Nrf2/ARE) small molecule agonists: luciferase reporter gene qHTS assay in human keratinocytes (AID 1919969). Note: nearly all actives have a fitted effect of over 35% in size. Note: potency is the fitted concentration of half-maximal effect. For orientation: Reporter assays use an easily measured gene product as a stand-in for the process of interest.
Assay [3] addresses Gonadotropin-releasing hormone receptor (Homo sapiens) (UniProt P30968). The assay can be described thus: Human gonadotropin-releasing hormone receptor (GnRHR) small molecule agonists, calcium flux assay in GnRHR-HEK293 cells (AID 1920063). Note: nearly all actives have a fitted effect of over 35% in size. In short, it runs like this:
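Compounds dissolved in DMSO are pin-transferred onto dye-loaded GnRHR-HEK293 cells, which were seeded 18 h before at 37 C/5% CO2. Calcium signal is read as fluorescence intensity at 1 s intervals for 3 min.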
In general terms: Calcium assays in cells follow changes in intracellular calcium, usually with a dye or a luminescent sensor.

Assay [4] addresses KiSS-1 receptor (Homo sapiens) (UniProt Q969F8). The assay can be described thus: Human kisspeptin (KISS1R) small molecule agonists, calcium flux assay in KISS1R-HEK293 cells (AID 1920064; active = well fitted curve in the direction sought with a large enough effect in the repeat runs; an effect the other way counts as inactive or inconclusive). A digest of the protocol: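 Cell line: HEK293, stable human KISS1R. Dye loading 1 h at 37 C after 18 h culture. Read: kinetic fluorescence, 480/540 nm, 3 min at 1 s intervals.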
Assay [5] can be described thus: G protein-coupled receptor (GPCR) small molecule agonists, calcium flux assay: HEK293 wild type cell line counter screen (AID 1920065). A digest of the protocol:
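Tox21 10K compounds, 15 concentrations each in triplicate, pin-transferred in DMSO onto dye-loaded cells; kinetic read at 480/540 nm for 3 min, 1 s intervals.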

Assay [6] can be described thus: p53 small molecule agonists, cell-based qHTS assay with human liver microsomes (AID 1963577). A digest of the protocol:
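p53RE-bla reporter cells were pre-incubated 5 h at 37 C, then treated with compounds plus human liver microsomes (0.5 mg/mL final) and NADPH (0.5 mg/mL final) for 16 h at 37 C. Beta-lactamase activity was read by LiveBLAzer fluorescence after 2 h at room temperature.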

A short description of assay [7]: p53 small molecule agonists, cell-based qHTS assay with rat liver microsomes (AID 1963578). A digest of the protocol:
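p53RE-bla cells were exposed to compounds together with rat liver microsomes (0.5 mg/mL final) and NADPH (0.5 mg/mL final) for 16 h at 37 C, then read by LiveBLAzer beta-lactamase fluorescence after 2 h at room temperature.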

Assay [8] is described as follows: p53 small molecule agonists, cell-based qHTS assay with human liver microsomes: qHTS cell viability counter screen (AID 1963579). Note: nearly all actives have a fitted effect of over 45% in size. A digest of the protocol:
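p53RE-bla cells (4,000/well) were pre-incubated 5 h at 37 C, then given compounds in DMSO plus human liver microsomes (0.5 mg/mL final) and NADPH (0.5 mg/mL final) for 16 h at 37 C. Viability was read by CellTiter-Glo luminescence.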

Assay [9] is described as follows: p53 small molecule agonists, cell-based qHTS assay: qHTS cell viability counter screen (AID 1963581). Note: nearly all actives have a fitted effect of over 45% in size. In short, it runs like this: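 ATP content measured by luminescence in HCT-116 p53RE-bla cells treated 16 h at 37 C, same wells as the reporter screen.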
A short description of assay [10]: p53 small molecule agonists, cell-based qHTS assay (AID 1963582; active = well fitted activation curve with a large enough effect in the signal ratio in the repeat runs, not every such curve was filed as active; the % refers to the signal ratio). In short, it runs like this: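 16 h compound exposure (37 C) of p53 response element–bla cells, preceded by 5 h recovery at 37 C/5% CO2; read-out via LiveBLAzer B/G FRET substrate, 2 h RT, fluorescence intensity.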
Assay [11] concerns the target 5-hydroxytryptamine receptor 2A (Homo sapiens) (UniProt P28223). The assay can be described thus: 5-hydroxytryptamine receptor 2A (HTR2A) small molecule antagonists, cell-based qHTS assay (AID 1963586). Note: nearly all actives have a fitted effect of over 45% in size. In short, it runs like this:
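CHO cells stably expressing human HTR2A were plated for 18 h at 37 C, then loaded with calcium dye for 1 h. Compounds were preincubated 5 min at room temperature before DOI (4 nM solution) was added. Kinetic fluorescence was read for 3 min.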

Assay [12] has the same target. The assay can be described thus: 5-hydroxytryptamine receptor 2A (HTR2A) small molecule agonists, cell-based qHTS assay (AID 1963587). Note: nearly all actives have a fitted effect of over 30% in size. In short, it runs like this:
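CHO cells stably expressing human HTR2A, plated 18 h, loaded with calcium dye 1 h at 37 C. Agonist mode: compounds added and intracellular calcium fluorescence recorded kinetically for 2 min at 1 sec intervals.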

Assay [13] concerns the target Muscarinic acetylcholine receptor M1 (Homo sapiens) (UniProt P11229). The experiment in a line: Cholinergic receptor muscarinic 1 (CHRM1) small molecule antagonists, cell-based qHTS assay (AID 1963588). Note: nearly all actives have a fitted effect of over 40% in size. Note: potency is the fitted concentration of half-maximal effect. In short, it runs like this: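 Compounds were tested at 15 concentrations in three independent runs. Dye-loaded CHRM1-CHO cells were exposed 5 min at room temperature before stimulation by acetylcholine added at 50nM. Intracellular calcium was read kinetically on FDSS for 3 min.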

Assay [14] has the same target. The assay can be described thus: Cholinergic receptor muscarinic 1 (CHRM1) small molecule agonists, cell-based qHTS assay (AID 1963589). Note: nearly all actives have a fitted effect of over 35% in size. In short, it runs like this:
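Homogeneous fluorescence calcium flux, agonist mode. Human M1-expressing CHO cells; compound dosed at 15 concentrations, three independent runs; signal sampled every 1 sec.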

A short description of assay [15]: cAMP Responsive Elements (CRE) small molecule agonists, cell-based qHTS assay (AID 1963590). In short, it runs like this: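 HEK 293T cells stably bearing CRE-bla were plated at 2,000 cells per well and rested 18 h. Compounds, positive controls or DMSO were added for 3 h at 37 C. LiveBLAzer B/G substrate was then loaded for 2 h at room temperature.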
Assay [16] can be described thus: cAMP Responsive Elements (CRE) small molecule antagonists, cell-based qHTS assay (AID 1963591; active = well fitted inhibition curve with a large enough effect in the signal ratio in the repeat runs, not every such curve was filed as active; the % refers to the signal ratio). A digest of the protocol: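 First, CRE-bla HEK293T cells settled 18 h at 37 C. Next, compound and 0.25 uM final NKH477 were applied for 3 h. Last, LiveBLAzer B/G substrate was loaded for 2 h at room temperature.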
The target in assay [17] is Beta-2 adrenergic receptor (Homo sapiens) (UniProt P07550). The assay can be described thus: Adrenergic beta2 receptor (ADRB2) small molecule antagonists, cell-based qHTS assay (AID 1963592). Note: series mostly up to about 92 µM; nearly all actives have a fitted effect of over 50% in size. In short, it runs like this:
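Assay format: CHO-ADRB2 cells, 18-20hr seeding at 37C/5% CO2, then compound plus 1nM isoproterenol agonist mix for 0.5hr RT. Homogeneous time-resolved fluorescence cAMP detection after 1hr, expressed as 665/615 nm ratio.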

The target in assay [18] is D(2) dopamine receptor (Homo sapiens) (UniProt P14416). The assay can be described thus: Dopamine D2 receptor (DRD2) small molecule agonists, cell-based qHTS assay (AID 1963594). Note: nearly all actives have a fitted effect of over 35% in size. A digest of the protocol:
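HEK293 cells stably expressing human DRD2, pre-treated with PDE inhibitor Ro20-1724 (0.1 mM final) and compound 10 min at room temperature, then stimulated with NKH477 (200nM […]) for 30 min. cAMP read by HTRF (665/620 nm).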

Assay [19] shares this target. The assay can be described thus: Dopamine D2 receptor (DRD2) small molecule antagonists, cell-based qHTS assay (AID 1963595; active = well fitted inhibition curve with a large enough effect in the signal ratio in the repeat runs, with a control signal flat; the % refers to the signal ratio). A digest of the protocol: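 HEK293 cells stably expressing DRD2, preincubated with 0.1 mM Ro20-1724 and compounds 10 min, were stimulated with 200 nM NKH477 plus 12 nM quinpirole for 30 min at room temperature; cAMP measured by HTRF (665/620 nm).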

Assay [20] in a line: p53 small molecule agonists, cell-based qHTS assay with rat liver microsomes: qHTS cell viability counter screen (AID 1963580). Note: nearly all actives have a fitted effect of over 45% in size. A digest of the protocol: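 After the beta-lactamase ratio was read, CellTiter-Glo was added to the same wells and luminescence measured at 30 min; cells had been treated 16 h at 37 C with compounds, rat liver microsomes and NADPH (0.5 mg/mL final each).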

Chain of Beta-2 adrenergic receptor (Homo sapiens) (P07550 whole entry, looked up): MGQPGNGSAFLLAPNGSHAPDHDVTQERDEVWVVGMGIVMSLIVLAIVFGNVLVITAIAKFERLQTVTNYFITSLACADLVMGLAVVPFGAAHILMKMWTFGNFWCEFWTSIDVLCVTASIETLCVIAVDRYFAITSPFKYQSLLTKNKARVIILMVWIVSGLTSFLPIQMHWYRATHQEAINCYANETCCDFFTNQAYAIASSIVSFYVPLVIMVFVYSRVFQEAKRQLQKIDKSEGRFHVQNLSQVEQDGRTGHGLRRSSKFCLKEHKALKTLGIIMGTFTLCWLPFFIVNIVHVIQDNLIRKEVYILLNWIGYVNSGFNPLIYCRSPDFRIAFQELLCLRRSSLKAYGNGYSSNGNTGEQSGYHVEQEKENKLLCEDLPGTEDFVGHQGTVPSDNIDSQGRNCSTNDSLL
Chain of KiSS-1 receptor (Homo sapiens) (Q969F8 whole entry, looked up): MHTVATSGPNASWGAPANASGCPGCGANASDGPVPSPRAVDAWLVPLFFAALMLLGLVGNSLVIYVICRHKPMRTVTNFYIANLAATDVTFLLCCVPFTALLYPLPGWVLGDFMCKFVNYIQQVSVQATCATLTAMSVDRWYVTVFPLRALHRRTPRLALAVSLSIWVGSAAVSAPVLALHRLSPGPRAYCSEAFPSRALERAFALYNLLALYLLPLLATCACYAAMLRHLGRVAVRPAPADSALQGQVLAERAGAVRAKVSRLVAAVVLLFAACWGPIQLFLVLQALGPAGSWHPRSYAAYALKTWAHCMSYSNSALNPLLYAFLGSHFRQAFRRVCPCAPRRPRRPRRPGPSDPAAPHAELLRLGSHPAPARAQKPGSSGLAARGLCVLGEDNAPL
Chain of 5-hydroxytryptamine receptor 2A (Homo sapiens) (P28223 whole entry, looked up): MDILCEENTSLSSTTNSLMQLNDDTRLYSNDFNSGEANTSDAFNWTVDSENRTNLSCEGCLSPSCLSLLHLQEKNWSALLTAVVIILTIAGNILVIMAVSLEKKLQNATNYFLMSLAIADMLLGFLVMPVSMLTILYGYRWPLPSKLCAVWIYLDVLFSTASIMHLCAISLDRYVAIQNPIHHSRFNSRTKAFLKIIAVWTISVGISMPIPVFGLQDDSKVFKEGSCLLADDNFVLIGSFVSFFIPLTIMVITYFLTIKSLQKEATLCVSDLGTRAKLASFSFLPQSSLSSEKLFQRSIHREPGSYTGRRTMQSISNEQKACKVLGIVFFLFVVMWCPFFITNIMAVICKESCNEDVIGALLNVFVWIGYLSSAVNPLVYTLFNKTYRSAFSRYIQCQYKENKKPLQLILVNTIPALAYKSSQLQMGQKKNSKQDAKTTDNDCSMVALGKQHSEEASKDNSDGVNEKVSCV
Chain of D(2) dopamine receptor (Homo sapiens) (P14416 whole entry, looked up): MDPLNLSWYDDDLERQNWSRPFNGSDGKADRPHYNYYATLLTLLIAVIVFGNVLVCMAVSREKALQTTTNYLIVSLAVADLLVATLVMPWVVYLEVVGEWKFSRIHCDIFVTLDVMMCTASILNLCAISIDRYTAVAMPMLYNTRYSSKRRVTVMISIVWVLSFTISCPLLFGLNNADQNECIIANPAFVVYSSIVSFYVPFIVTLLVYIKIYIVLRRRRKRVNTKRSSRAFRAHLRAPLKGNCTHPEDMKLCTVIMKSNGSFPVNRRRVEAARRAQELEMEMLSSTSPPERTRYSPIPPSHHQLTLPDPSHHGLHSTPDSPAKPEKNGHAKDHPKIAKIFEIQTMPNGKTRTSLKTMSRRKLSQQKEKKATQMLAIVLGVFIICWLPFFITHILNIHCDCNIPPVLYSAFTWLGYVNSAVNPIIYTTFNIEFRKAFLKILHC
Chain of Gonadotropin-releasing hormone receptor (Homo sapiens) (P30968 whole entry, looked up): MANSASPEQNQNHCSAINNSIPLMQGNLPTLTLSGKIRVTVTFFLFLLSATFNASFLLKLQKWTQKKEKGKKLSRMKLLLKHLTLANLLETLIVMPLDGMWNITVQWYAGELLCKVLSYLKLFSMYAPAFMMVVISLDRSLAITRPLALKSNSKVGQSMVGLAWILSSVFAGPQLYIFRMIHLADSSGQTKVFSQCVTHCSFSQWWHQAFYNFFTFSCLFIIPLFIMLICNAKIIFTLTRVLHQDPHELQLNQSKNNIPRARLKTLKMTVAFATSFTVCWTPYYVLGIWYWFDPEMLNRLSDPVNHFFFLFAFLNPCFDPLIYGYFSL
Chain of Muscarinic acetylcholine receptor M1 (Homo sapiens) (P11229 whole entry, looked up): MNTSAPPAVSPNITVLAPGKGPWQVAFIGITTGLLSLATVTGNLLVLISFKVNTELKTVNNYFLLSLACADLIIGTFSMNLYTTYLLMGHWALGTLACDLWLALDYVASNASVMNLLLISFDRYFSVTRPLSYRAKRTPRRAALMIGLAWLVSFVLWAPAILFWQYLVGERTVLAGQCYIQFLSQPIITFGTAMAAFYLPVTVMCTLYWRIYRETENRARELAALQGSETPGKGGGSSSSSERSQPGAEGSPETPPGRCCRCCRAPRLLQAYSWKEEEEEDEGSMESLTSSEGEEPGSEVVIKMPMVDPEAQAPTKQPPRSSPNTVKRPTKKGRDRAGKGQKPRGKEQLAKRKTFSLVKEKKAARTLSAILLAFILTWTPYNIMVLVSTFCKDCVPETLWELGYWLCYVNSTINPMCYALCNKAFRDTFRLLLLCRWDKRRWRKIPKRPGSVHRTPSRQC

As to `NCCCCCCN`, the Potency result in [1], in assay [2], in assay [3], in assay [4], in assay [5] and in [6] was “inactive” each time. The Potency result in assay [7], in [8], in assay [9], in [10], in assay [11] and in [12] was “inactive” each time. Besides, the Potency result in assay [14], in [15], in assay [16], in assay [17], in assay [18] and in [19] was “inactive” throughout. For the same molecule, the Potency result in [13] was “inactive and 16.8 µM (active)”.
Regarding `CCCCCCCCCCCCCC(=O)OC(C)C`, the Potency entry in assay [1], in assay [2], in assay [3], in assay [4], in assay [5] and in [6] was “inactive” throughout. For the same molecule, the Potency entry in [7], in [8], in assay [9], in assay [10], in assay [12] and in [13] was “inactive” in each case. The Potency result in assay [14], in [15], in [16], in [17], in assay [18] and in assay [19] was “inactive” throughout.
`CCCNC(=O)NS(=O)(=O)c1ccc(Cl)cc1`: the Potency result in assay [1], in assay [2], in assay [3], in [4], in [5] and in assay [6] was “inactive” each time. The Potency result in assay [7], in assay [8], in assay [9], in [10], in assay [15] and in assay [16] was “inactive” throughout. For the same molecule, the Potency result in assay [17], in assay [18] and in [19] was “inactive” throughout.
For the molecule `OCC(O)CS` (stereo unspecified), the Potency entry in [1], in assay [2], in assay [3], in assay [4], in assay [5] and in assay [6] was “inactive” throughout. The Potency result in assay [7], in assay [8], in assay [9], in assay [10], in assay [11] and in [12] was “inactive” throughout. For the same molecule, the Potency result in [13], in assay [14], in [15], in assay [16], in assay [17] and in assay [18] was “inactive” each time. The Potency result in [19] is “inactive”.
In the case of `CCCCC(CC)COC(=O)c1ccc(N(C)C)cc1` (stereo unspecified), the Potency result in assay [1], in [3], in assay [4], in assay [5], in [6] and in assay [7] was “inactive” throughout. Further, the Potency entry in [8], in assay [9], in [10], in [11], in assay [12] and in [13] was “inactive” in each case. The Potency result in [14], in assay [15], in assay [16], in [17] and in assay [18] was “inactive” each time. In addition, the Potency in assay [2] is 30.8 µM (active) and 54.5 µM (active) and inactive.
For the molecule `CC(C)(CO)COC(=O)C(C)(C)CO`, the Potency entry in assay [1], in [2], in assay [3], in assay [4], in [5] and in assay [6] was “inactive” each time. Moreover, the Potency result in assay [7], in [8], in assay [9], in assay [10], in [11] and in [12] was “inactive” each time. Also, the Potency result in [13], in assay [14], in assay [15], in [16], in [17] and in [18] was “inactive” each time. The Potency entry in [19] was “inactive”.
Turning to `NNc1ccc(C(=O)O)cc1`, the Potency result in [1], in [3], in assay [4], in assay [5], in [6] and in assay [7] was “inactive” each time. In addition, the Potency entry in assay [8], in [20], in assay [10], in [11], in assay [13] and in assay [14] was “inactive” each time. Also, the Potency entry in assay [15], in assay [16], in assay [17], in assay [18] and in assay [19] was “inactive” in each case. Besides, the Potency in [2] is 22 µM (active) and 30.9 µM (active).
